Most compounds without a hit are left out; they make up all but 2.3% or so of the library.
M1 antag: blocks human M1 muscarinic receptor | AID 588852 | 360,000 tested, 1.3% active | CHO-K1 hM1, Fluo-8 calcium fluorescence, ACh EC80 antagonist | P11229 | inhibition, % at 3 µM;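 active = percent inhibition above its own plate's cutoff, namely the mean of that plate's compound wells plus 3 SD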;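 also: peak over basal fluorescence ratio during 140 s after agonist addition; 0% = ACh EC80 plus DMSO and 100% = DMSO alone without agonist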
Target sequence (P11229 whole entry, looked up): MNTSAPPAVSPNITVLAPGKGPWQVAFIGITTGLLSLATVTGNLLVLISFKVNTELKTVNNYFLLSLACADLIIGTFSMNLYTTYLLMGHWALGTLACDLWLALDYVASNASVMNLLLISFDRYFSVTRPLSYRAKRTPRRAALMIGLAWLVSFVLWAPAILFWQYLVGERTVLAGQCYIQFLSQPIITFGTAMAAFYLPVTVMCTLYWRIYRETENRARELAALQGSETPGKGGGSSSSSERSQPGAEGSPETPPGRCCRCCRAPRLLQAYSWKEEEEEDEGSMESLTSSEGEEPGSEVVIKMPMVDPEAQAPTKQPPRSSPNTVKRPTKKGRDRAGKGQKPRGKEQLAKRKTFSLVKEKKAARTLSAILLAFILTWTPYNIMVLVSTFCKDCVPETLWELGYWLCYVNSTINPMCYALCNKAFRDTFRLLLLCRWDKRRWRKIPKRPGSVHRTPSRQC
CHO-K1 Ca antag: nonselective inhibitor or artifact in parental CHO-K1 cells | ATP-induced calcium, Fluo-8 fluorescence | inhibition, % at 3 µM | 360,000 tested, 0.6% active | AID 602250;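 active = inhibition above a per-plate cutoff, the plate's mean sample inhibition plus 3 SD, cut at about 24% in these data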;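 also: 0% = DMSO plus EC80 ATP and 100% = DMSO alone without ATP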
M1 PAM parental: nonselective activator or artifact in parental CHO-K1 calcium assay; 360,000 tested, 0.02% active; AID 602247; ATP EC20, Fluo-8 calcium fluorescence; 0% at ATP EC20, 100% at ATP max; activation, % at 3 µM;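 active = activation above the run cutoff, the mean activation of all test compounds plus 3 SD, cut at about 40% in these data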;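 also: peak over basal fluorescence ratio in a 140 s read after ATP addition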
CHO-K1 Ca ag: counter-screen for M1 agonists: effect in parental CHO-K1 cells; 360,000 tested, 0.48% active; Fluo-8 calcium fluorescence; scaled to maximal ATP response, vehicle zero; activation, % at 3 µM; in the data active = activation above about 15%;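 also: untransfected CHO-K1 host cells lacking M1 receptor as counterscreen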
CHRM1 PAM: positive allosteric modulators of human M1 muscarinic receptor | activation, % at 3 µM | P11229 | CHO-K1 hM1, Fluo-8 calcium fluorescence, ACh EC20; 0% = ACh EC20, 100% = maximal ACh | 360,000 tested, 0.088% active; in the data active = activation above about 19%, passing the limit was not always enough
M1 ag: human M1 muscarinic receptor agonism | CHO-K1 hM1, Fluo-8 calcium fluorescence, agonist mode; 0% DMSO, 100% acetylcholine EC100 | P11229 | AID 588814 | activation, % at 3 µM | 360,000 tested, 0.33% active;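 active = activation above the run's mean compound activation plus 3 SD, cut at about 16% in these data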;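 also: peak over basal fluorescence ratio within a 140 s kinetic read after compound addition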
Numbers without * were called inactive.

SMILES	M1 antag	CHO-K1 Ca antag	M1 PAM parental	CHO-K1 Ca ag	CHRM1 PAM	M1 ag
CC1(C(=O)NS(=O)(=O)c2cccc(C#N)c2)CCN1C(=O)CCc1ccccc1 (centres undefined)	-6	-17	15	0	4	-2
CCOC(=O)C1=C(O)/C(=C\c2ccc(CNC(=O)C(=O)Nc3ccccc3)o2)N=C1C	19	28*	-9	0	-7	-2
COC(=O)c1ccc(CNC(=O)C2CCC(=O)N(CCN3CCOCC3)C2)cc1 (centres undefined)	-9	7	-2	0	5	-2
O=C(C[n+]1cc(-c2ccc(Cl)cc2)n2c1CCCCC2)c1ccccc1	14	0	-15	0	-8	-8
Cn1ccnc1C1CCCCN1C(=O)c1cc(COc2ccc(F)cc2Cl)on1 (centres undefined)	36*	-6	4	2	-32	-13
Cc1occc(=O)c1OCc1c(F)cccc1Cl	2	10	6	16*	3	-7
COC(=O)C1=C(C)N(Cc2ccccc2)C(=NCc2ccccc2)N[C@H]1c1cccc(C(F)(F)F)c1	7	16	1	21*	5	-3
CN(NC(=O)C(=O)NCc1ccco1)C(=O)Nc1ccc(Cl)cc1	14	27*	-5	10	-7	8
O=C1S/C(=C\c2ccc(Cl)cc2)C(=O)N1CCn1cnnn1	-8	2	9	3	7	-2
Cc1ccc(NC(=S)NCc2ccc(Cl)cc2)c(OC(F)F)c1	34*	19	-3	6	-21	-1
O=C(NNC(=O)C1CCN(c2ncccn2)CC1)c1ccncc1	3	6	-11	0	1	0
CCCS(=O)(=O)NC(=O)C1(C)CCN(C(=O)CSc2ccccc2)C1 (centres undefined)	-7	-7	-5	0	-4	-1
O=C(NCc1ccccc1)c1nncc(-c2ccccc2)n1	-1	-8	14	0	10	-9
CC(C)(C)CN1CCC(Oc2cccc(C(=O)NCCCOc3cccnc3)c2)CC1	17	24*	-32	0	-3	-5
CC(C)CN1C(=O)c2ccc(C(=O)Nc3ccccn3)cc2C1=O	-3	10	-7	0	6	-1
O=C1C(Cl)=C(N2CCN(Cc3ccccc3)CC2)C(=O)N1Cc1ccccc1	57*	8	11	1	-25	-7
COc1ccc(CNCCC(c2ccccc2)c2ccc3c(c2)OCO3)cc1 (centres undefined)	23	-6	4	28*	-18	-2
Cc1cc(C)nc(N/N=C/C2=C(O)CC(c3ccc(F)cc3)CC2=O)n1 (centres undefined)	-6	3	-12	0	3	-6
CCN1CCN(CC(=O)N2c3ccccc3Sc3ccccc32)CC1	76*	-9	3	1	-27	-9
COC(=O)c1cccc(N/C=C(\[N+](=O)[O-])S(=O)(=O)c2ccccc2)c1	9	-1	-3	1	-3	-5
CC(C)CN(CC(C)C)C(=O)Nc1cccc([N+](=O)[O-])c1	5	-11	0	15*	-3	-10
CCOC(=O)C1CCCN(CC(=O)Nc2nccs2)C1 (centres undefined)	-6	-3	21	0	6	6
CCOC(=O)C(Cc1ccc(O)cc1)NC(=O)CCc1c[nH]c2ccccc12 (centres undefined)	-3	-5	4	11	0	21*
CCCn1cc(CN2CCCC(C(=O)c3ccc4c(c3)OCO4)C2)c(C)n1 (centres undefined)	65*	-9	8	4	-24	-5
CCOC(=O)c1c(-c2ccccc2Cl)cn2ccccc12	1	100*	10	1	-9	-6
SMILES	M1 antag	CHO-K1 Ca antag	M1 PAM parental	CHO-K1 Ca ag	CHRM1 PAM	M1 ag
CCOC(=O)c1sc(=S)n(-c2ccc(Cl)cc2)c1C	-3	3	-2	0	1	-5
Cc1ccc(N2CCN(C(=S)Nc3ccccc3)CC2)cc1	-1	4	3	22*	-3	-6
c1ccc(-c2ccc(OCCCNC3CCCC3)cc2)cc1	36*	14	-7	14	-29	0
CCN(Cc1ccc(OC)c(COC)c1)CC1CCCN(CCc2cccc(F)c2)C1 (centres undefined)	4	-10	14	0	-10	-9
Cc1ccccc1S(=O)(=O)N(CC(O)CN1CCCCC1)c1ccccc1 (centres undefined)	5	-11	-6	0	-2	-6
O=C1C2CCCCN2C(=O)N1CCCCN1CCN(c2ccc([N+](=O)[O-])cc2)CC1 (centres undefined)	1	4	14	16*	1	-3
O=C1CC(c2ccsc2)Sc2ccccc2N1 (centres undefined)	-6	7	12	20*	6	-4
CCOC(=O)C1=CCN(S(=O)(=O)c2ccccc2C)C1c1ccc(Br)cc1 (centres undefined)	8	7	14	2	-5	-1
Cc1nc2ccc(NS(=O)(=O)c3ccc(F)cc3F)cc2s1	8	-5	3	10	-7	1
CC1Cn2c(nc(=O)c3c2NCN(CCc2ccccc2)C3)S1 (centres undefined)	28	-2	14	5	-11	-4
CC(=O)N1C[C@H]2CON(C)[C@H]2C[C@H]1c1cccc(-c2cc(Cl)cc(Cl)c2)c1	-18	-9	14	1	3	-4
Cc1onc(-c2c(Cl)cccc2Cl)c1C(=O)N1CCc2ccccc2C1	41*	-10	20	0	-23	-6
Fc1ccc(Cn2cc(C(=S)N3CCOCC3)c3ccccc32)cc1	-3	9	2	23*	8	8
COc1ccc(C(CC(=O)Nc2nccs2)n2cccc2)cc1 (centres undefined)	-6	8	-9	1	9	2
Nc1ccc(OCc2ccccc2)cc1	-2	-1	15	0	1	-7
CC(OC(=O)c1ccc2ncsc2c1)C(=O)Nc1cccc(Cl)c1 (centres undefined)	32*	9	-5	0	-14	-4
Cc1nn(Cc2noc(C(=O)NC3CCC(C)CC3)n2)c(C)c1Br (centres undefined)	-4	-13	16	1	2	-4
Cn1nccc1C(=O)c1ccc(Cl)cc1	-21	24*	-9	-1	0	-3
CC1(c2ccc3c(c2)OCCO3)NC(=O)N(CC(=O)Nc2c(F)cccc2F)C1=O (centres undefined)	-6	-10	-14	1	8	3
O=C(NCc1ccc2c(c1)OCO2)c1ccc2c(c1)N(Cc1c(F)cccc1Cl)C(=O)CS2	40*	4	4	0	-26	-12

Assay outcomes deposited in PubChem by The Scripps Research Institute Molecular Screening Center.
